D1 PAM – human D1 dopamine receptor positive modulation. potentiation, % at 10 µM. 360,000 tested, 0.036% active. HEK293 TREx D1 cells, calcium flux, dopamine EC20 potentiation. P21728; in the data active means potentiation above about 30%; further: 0% is about no effect
TRHR enhancer – TRH receptor (human) allosteric enhancement | 360,000 tested, 0.66% active | TRHR cells, fluo-8 calcium fluorescence, EC20 TRH enhancement | enhancement, % at 2 µM; in the data active means enhancement above about 30%; further: 0% is about no effect
Target sequence (P34981 whole entry, looked up): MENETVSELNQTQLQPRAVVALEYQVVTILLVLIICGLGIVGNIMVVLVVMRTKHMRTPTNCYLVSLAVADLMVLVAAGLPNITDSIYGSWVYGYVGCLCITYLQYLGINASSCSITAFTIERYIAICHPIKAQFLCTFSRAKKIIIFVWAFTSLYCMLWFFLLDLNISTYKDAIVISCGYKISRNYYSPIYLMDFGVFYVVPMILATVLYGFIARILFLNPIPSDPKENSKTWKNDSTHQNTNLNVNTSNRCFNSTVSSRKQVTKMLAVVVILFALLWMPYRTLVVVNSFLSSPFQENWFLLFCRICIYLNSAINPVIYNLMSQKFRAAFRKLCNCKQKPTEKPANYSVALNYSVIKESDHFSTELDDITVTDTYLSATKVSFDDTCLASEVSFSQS
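Enhancer read-out: after compound pinning and an initial kinetic agonist-mode read, an EC20 of TRH (10 nM final) was injected and fluo-8 calcium signal (Ex 480/Em 530) followed at 1 s/cycle for 100 cycles in TRHR-expressing cells.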
D1 ag – human D1 receptor agonism. P21728. HEK293 T-REx D1 cells, calcium flux, agonist mode. activation, % at 2 µM. 360,000 tested, 1% active; further: 0% is about no effect
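Tetracycline-induced HEK293 TREx D1 cells, force-coupled to calcium signalling, were dye-loaded with a no-wash calcium kit. Compound was pin-added after a 10 s baseline. Fluorescence was read kinetically at 1 cycle/s for 180 s, with calcium rises flagged as agonism.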
TRHR agonist – activates the human TRH receptor; 360,000 tested, 0.18% active; P34981; AID 493084; TRHR cells, calcium flux fluo-8, FDSS agonist mode; activation, % at 2 µM; further: 0% is about no effect
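TRHR-expressing cells loaded with fluo-8 calcium dye; 23 nL library compound pin-transferred, kinetic FDSS fluorescence (Ex 480/Em 530) recorded about 180 s for agonist-induced calcium release, before a 10 nM TRH EC20 addition for potentiator mode.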
D1 antagonist – human D1 dopamine receptor antagonism; P21728; HEK293 TREx D1 cells, calcium flux, dopamine EC80; hits give low values; activity change, negative = inhibition, % at 10 µM; 360,000 tested, 3.2% active; AID 504652; in the data active means activity change below about -30%; further: on the % scale 0 is the no-effect control and ±100 the full control effect
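Tetracycline-induced HEK293 Trex D1 cells, force-coupled to calcium, dye-loaded; compounds added and read 180 s, then EC80 dopamine added and calcium flux tracked kinetically another 180 s.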
* hit, by the source's call. Rows were chosen to be rich in hits. Some 4.7% of all compounds tested hit in one or more screens of this group. Unless noted, no stated cut-off is given here; in the data, active means activation above about 30%; inactive means the rest.

SMILES | D1 PAM | TRHR enhancer | D1 ag | TRHR agonist | D1 antagonist
COc1ccc(CCNC(=O)c2ccc3c(c2)N(Cc2cc(C)ccc2C)C(=O)c2ccccc2S3=O)cc1OC (stereo not given) | -3.2 | 30.7* | 9.8 | -0.3 | -5.8
COc1ccc(N(CC(=O)Nc2c(C)n(C)n(-c3ccccc3)c2=O)S(=O)(=O)c2ccc(C)cc2)cc1 | -5.0 | 30.5* | 2.5 | -0.5 | -4.7
CC(C)=CCC/C(C)=C/COc1c2ccoc2cc2oc(=O)ccc12 | 5.5 | -3.4 | 40.3* | 0.4 | -2.1
OCCN1CN=C(Nc2nc3ccccc3o2)NC1 | 0.6 | -7.3 | 0.3 | 0.0 | -42.1*
Cc1cccc(C)c1NC(=O)C1C2C=CC(C2)C1C(=O)O (stereo not given) | 0.2 | 2.9 | -0.2 | 0.0 | -15.0
Cc1ccc(S(=O)(=O)N2CCCc3cc(NS(=O)(=O)c4ccccc4)ccc32)cc1 | 0.7 | 1.7 | 4.4 | -1.3 | 20.9
COc1ccc(S(=O)(=O)N2CCCCC2)cc1NC(=O)CCNC(=O)c1ccc(Br)cc1 | -3.8 | 1.6 | -0.1 | 1.0 | -8.2
COCCNC(=O)/C(C#N)=C/c1cc(C)n(-c2ccc(C)cc2)c1C | -9.9 | -3.0 | 9.5 | -2.0 | -63.5*
CC1CCN(c2ccc(S(=O)(=O)N3CCC(C)CC3)cc2N)CC1 | -0.4 | -3.1 | 7.2 | 0.2 | 4.3
Cn1c(SCC(=O)N2c3ccccc3Sc3ccccc32)nc2ccccc21 | 0.9 | -8.7 | 6.2 | 0.4 | -8.7
CCOc1ccc(NC(=O)NC23CC4CC(CC(C4)C2)C3)cc1 | -5.5 | 9.1 | 13.0 | 0.6 | -31.4*
Cc1ccc(NC(=O)Cn2c(=O)cnc3ccccc32)cc1S(=O)(=O)N1CCCCC1 | -5.8 | -3.5 | 4.7 | 0.3 | -8.1
CCN(CC)S(=O)(=O)c1ccc2nc(NC(=O)c3ccc(Br)o3)sc2c1 | -4.6 | 4.1 | 4.3 | 0.3 | -2.9
CCCCc1n[nH]c2c1/C(=N/OCC)CC(C)(C)C2 | 34.6* | 6.1 | 61.9* | -0.8 | 61.7
CCOC(=O)N1CCN(C(=O)c2ccc3c(c2)ncn3C2CCCC2)CC1 | -4.5 | 34.5* | 1.0 | -0.5 | -12.1
CCN(CC(=O)NCc1ccc(F)cc1)C(=O)/C=C/c1cccs1 | 0.3 | 38.5* | -0.4 | -1.1 | 4.6
O=C(Nc1ccccn1)C1CCN(S(=O)(=O)c2ccc3c(c2)OCCCO3)CC1 | -8.7 | 3.3 | 11.2 | -0.3 | -3.5
Oc1ccc(COCc2ccc(F)cc2)c2cccnc12 | -7.5 | 25.4 | 2.7 | -0.5 | -6.5
CCc1ccccc1N(CC(=O)NC1CCCC1)C(=O)CNC(=O)c1cccs1 | -5.0 | 25.3 | 0.5 | 0.4 | 2.2
CCOC(=O)COc1ccc(S(=O)(=O)c2ccc(OCC(=O)OCC)cc2)cc1 | -4.1 | 5.5 | 22.1 | -0.4 | -3.4
Nc1nc(N)c2cc(Sc3ccc4ccccc4c3)ccc2n1 | 12.1 | 13.7 | 32.9* | 0.9 | 16.7
Cc1ccc(N2C(=O)C3C4CCC(O4)C3C2=O)c(OC(F)F)c1 (stereo not given) | -4.8 | 1.3 | 2.6 | 0.1 | 26.7
O=[N+]([O-])c1cc(CSC2=NCCN2)ccc1O | 2.3 | 0.1 | 0.4 | 0.0 | -55.0*
CCOc1ccc2[nH]c(=O)c(CN(CCN3CCOCC3)Cc3nnnn3C(C)(C)CC)cc2c1 | 3.9 | 30.2* | 0.8 | 0.2 | -4.7
COc1cccc(NC(=O)CN(C)C(=O)CC(NC(=O)c2ccccc2Cl)c2ccccc2)c1 (stereo not given) | -4.0 | -1.7 | 2.7 | 0.3 | 10.2
SMILES | D1 PAM | TRHR enhancer | D1 ag | TRHR agonist | D1 antagonist
C=C(C)c1cccc(C(C)(C)NC(=O)Nc2ccc(C)cn2)c1 | -2.9 | -8.0 | 30.1* | 1.9 | 14.4
CC(=O)N1c2ccc(S(=O)(=O)N3CCCCCC3)cc2CC1C(=O)NCc1cccc(C)c1 (stereo not given) | 0.1 | 2.0 | -1.1 | -0.2 | 5.7
N#C/C(=C\c1ccc(C(=O)O)cc1)c1ccccn1 | -2.2 | -0.4 | -1.5 | 0.7 | 11.2
COc1ccccc1CNCC(=O)Nc1cc(S(=O)(=O)N2CCOCC2)ccc1Cl | -2.9 | 0.2 | 2.4 | 0.1 | -6.1
CN(C)c1cccc(C(=O)N(C)C2CCCN(Cc3ccccc3F)C2)c1 (stereo not given) | 1.8 | 31.1* | 0.7 | 0.2 | -5.0
O=[N+]([O-])c1ccccc1S(=O)(=O)N1CCN(C2CCN(Cc3ccccc3)CC2)CC1 | -1.6 | 31.1* | 0.8 | 1.4 | -8.4
O=C(NCc1cc(C(F)(F)F)cc(C(F)(F)F)c1)C1CC(c2cccc([N+](=O)[O-])c2)=NO1 (stereo not given) | -8.8 | 9.8 | 9.1 | -1.1 | -54.4*
CC(=O)c1ccc(NC(=O)Nc2ccc(Br)cc2C)cc1 | -11.2 | 3.0 | 20.6 | 0.5 | -35.2*
CC(C)(C)c1ccc(C(=O)NCC(c2cccs2)S(=O)(=O)c2cccs2)cc1 (stereo not given) | 4.2 | 44.7* | 2.2 | 0.0 | 13.0
O=C(O)Cn1c(=O)n(Cc2ccccc2)c2ccccc21 | -5.9 | 0.1 | 3.6 | 0.1 | -10.0
O=C(N1CCOCC1)C12CC3CC(C1)CC(n1cnc(Cl)n1)(C3)C2 | -1.9 | 32.5* | 2.0 | -0.1 | -3.4
Nc1cccc(/C=C/c2ccncc2)c1 | 0.2 | 3.4 | 1.0 | -0.2 | -41.4*
CCCN1CN=C(Nc2nc3ccccc3o2)NC1 | 0.1 | 9.7 | 1.1 | 1.8 | -4.8
Cn1cnnc1SCC(=O)Nc1ccc(C#N)cc1 | -3.5 | -0.5 | -0.2 | 0.9 | -36.5*
CCOc1cc(N(CC)CC)ccc1/C=C(/C#N)c1nc2ccccc2[nH]1 | 5.0 | 11.9 | 57.5* | 40.9* | 5.2
Cc1cc2c(s1)c1cnn(Cc3cccc4cccnc34)c(=O)c1n2C | 7.0 | 0.3 | 0.6 | -1.0 | -1.4
O=C(COC(=O)c1ccc([N+](=O)[O-])cc1)Nc1ccc(Cl)cn1 | 5.8 | 4.7 | 5.4 | 0.4 | -37.0*
Cc1cc(-c2ccccc2)nc(SC(C(=O)O)c2ccccc2)n1 (stereo not given) | -6.6 | 7.3 | 2.5 | -0.1 | -13.3
CCOc1ccc(Nc2cc(C)nc3nc(Cc4ccc(Cl)cc4)nn23)cc1 | -2.4 | 9.7 | 2.8 | -0.8 | 4.3
O=[N+]([O-])c1ccc(N/N=C/c2cccc(O)c2O)c(S(=O)(=O)N2CCOCC2)c1 | -13.1 | -2.0 | 57.9* | 0.1 | -76.5*
COc1ccc(CCNC(=O)CCCCn2c(=O)c3ccccc3n(CC(=O)Nc3ccc(C)cc3C)c2=O)cc1OC | -1.4 | -11.3 | 1.6 | -0.7 | -8.1
CCOC(=O)COc1ccccc1/C=C\[N+](=O)[O-] | -10.8 | 0.0 | -0.3 | 7.0 | -86.4*
CCN(CC)c1ccc2cc(C(N)=O)c(=N)oc2c1 | 4.2 | 1.4 | 27.2 | 24.8 | -2.7
Cc1ccc(NC(=O)CSc2nccn2Cc2ccco2)cc1Cl | -5.4 | 34.9* | 4.1 | -0.6 | 2.8
